Data as given in the supplement of paper PMC8728848.
The full list was thinned out, with the strongest signals kept by preference.

How the values were obtained:
Assay in all cases: glycan array binding signal (z-score within array); higher = stronger binding
Conditions in all cases: glycan notation: IUPAC condensed, linker removed
[1] = molecular target: Gal(b1-4)GlcNAc(b1-3)[GlcNAc(b1-6)]Gal(b1-4)GlcNAc
Method in brief: (§1)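 Glycan array binding is given as a within-array Z-score, which can be read as non-binding when negative. The arrays, 3228 of them, came from the Consortium for Functional Glycomics database and were retained only where the protein sequence was available. Z-scores were averaged across arrays of the same protein sequence at different concentrations or buffers and across linkers.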

[2] = molecular target: Gal(b1-4)GlcNAc(b1-6)[Gal(b1-4)GlcNAc(b1-3)]GalNAc
Method in brief: as §1

[3] = molecular target: Gal3S(b1-4)[Fuc(a1-3)]GlcNAc6S
Method in brief: as §1

Gal6P(b1-4)GlcNAc = molecular target: Gal6P(b1-4)GlcNAc
Method in brief: as §1

[4] = molecular target: GalNAc(b1-3)Gal(a1-6)Gal(b1-4)Glc
Method in brief: as §1

GalNAc(b1-4)GlcNAc = molecular target: GalNAc(b1-4)GlcNAc
Method in brief: as §1

[5] = molecular target: GalNAc(b1-4)GlcNAc(b1-2)Man(a1-3)[GalNAc(b1-4)GlcNAc(b1-2)Man(a1-6)]Man(b1-4)GlcNAc(b1-4)GlcNAc
Method in brief: as §1

GalNAc4S6S(b1-4)GlcNAc = molecular target: GalNAc4S6S(b1-4)GlcNAc
Method in brief: as §1

[6] = molecular target: Glc(a1-6)Glc(a1-6)Glc(a1-6)Glc
Method in brief: as §1

GlcA(b1-3)GlcNAc = molecular target: GlcA(b1-3)GlcNAc
Method in brief: as §1

[7] = molecular target: GlcNAc(b1-3)Gal(b1-4)GlcNAc(b1-2)Man(a1-3)[GlcNAc(b1-3)Gal(b1-4)GlcNAc(b1-2)Man(a1-6)]Man(b1-4)GlcNAc(b1-4)GlcNAc
Method in brief: as §1

[8] = molecular target: GlcNAc(b1-3)Gal(b1-4)GlcNAc(b1-3)Gal(b1-4)GlcNAc(b1-3)Gal(b1-4)GlcNAc(b1-2)[GlcNAc(b1-3)Gal(b1-4)GlcNAc(b1-3)Gal(b1-4)GlcNAc(b1-3)Gal(b1-4)GlcNAc(b1-6)]Man(a1-6)[GlcNAc(b1-3)Gal(b1-4)GlcNAc(b1-3)Gal(b1-4)GlcNAc(b1-3)Gal(b1-4)GlcNAc(b1-2)Man(a1-3)]Man(b1-4)GlcNAc(b1-4)[Fuc(a1-6)]GlcNAc
Method in brief: as §1

[9] = molecular target: GlcNAc(b1-6)Gal(b1-4)GlcNAc
Method in brief: as §1

[10] = molecular target: Man(a1-3)[Man(a1-6)]Man(b1-4)GlcNAc(b1-4)GlcNAc
Method in brief: as §1

[11] = molecular target: Man(a1-3)[Man(a1-6)]Man(b1-4)GlcNAc(b1-4)[Fuc(a1-6)]GlcNAc
Method in brief: as §1

MurNAc(b1-4)GlcNAc = molecular target: MurNAc(b1-4)GlcNAc
Method in brief: as §1

[12] = molecular target: Neu5Ac(a2-3)Gal(b1-3)GalNAc
Method in brief: as §1

[13] = molecular target: Neu5Ac(a2-3)Gal(b1-3)GlcNAc(b1-2)Man(a1-3)[Neu5Ac(a2-3)Gal(b1-3)GlcNAc(b1-2)Man(a1-6)]Man(b1-4)GlcNAc(b1-4)GlcNAc
Method in brief: as §1

[14] = molecular target: Neu5Ac(a2-3)Gal(b1-4)GlcNAc(b1-2)[Neu5Ac(a2-3)Gal(b1-4)GlcNAc(b1-6)]Man(a1-6)[Neu5Ac(a2-3)Gal(b1-4)GlcNAc(b1-2)Man(a1-3)]Man(b1-4)GlcNAc(b1-4)GlcNAc
Method in brief: as §1

[15] = molecular target: Neu5Ac(a2-3)Gal(b1-4)GlcNAc(b1-3)Gal(b1-4)GlcNAc
Method in brief: as §1

[16] = molecular target: Neu5Ac(a2-3)Gal(b1-4)GlcNAc(b1-3)Gal(b1-4)GlcNAc(b1-3)Gal(b1-4)GlcNAc(b1-2)Man(a1-3)[Neu5Ac(a2-3)Gal(b1-4)GlcNAc(b1-3)Gal(b1-4)GlcNAc(b1-3)Gal(b1-4)GlcNAc(b1-2)Man(a1-6)]GalNAc
Method in brief: as §1

[17] = molecular target: Neu5Ac(a2-6)Gal(b1-4)GlcNAc(b1-2)Man(a1-3)[GlcNAc(b1-4)][Neu5Ac(a2-6)Gal(b1-4)GlcNAc(b1-2)Man(a1-6)]Man(b1-4)GlcNAc(b1-4)GlcNAc
Method in brief: as §1

[18] = molecular target: Neu5Ac(a2-6)Gal(b1-4)GlcNAc(b1-2)[Neu5Ac(a2-6)Gal(b1-4)GlcNAc(b1-4)]Man(a1-3)[GlcNAc(b1-4)][Neu5Ac(a2-6)Gal(b1-4)GlcNAc(b1-4)Man(a1-6)]Man(b1-4)GlcNAc(b1-4)GlcNAc
Method in brief: as §1

[19] = molecular target: Neu5Ac(a2-6)Gal(b1-4)GlcNAc6S
Method in brief: as §1

[20] = molecular target: Neu5Ac(a2-8)Neu5Ac(a2-8)Neu5Ac(a2-3)Gal(b1-4)Glc
Method in brief: as §1

B1: GS13971A-bth-447-22-447 (Bacteroides thetaiotaomicron) (protein)
chain: EDVDNERSKGMFSASQSGFSTIEVYDLGPLNKIDLSIAKAGLEDTGGTVTFSVEQSLLDSLNNADGTSYQLLPPECYTIENATYSVSPGGDRRVTGGSLVYDPHKIYNLCGFDELKYVLPLRVSSTGTPMNSDRTATLYGFIVKEAIVRLASTGGDFVVEGGTTTSPMNLDTEISFENEWDLTTSFATKGADYVDNYNSANSTYYIPLPSDFYTLPDVTIAKGKTTGGSAISLLGETLPPGNYLLPVSLGGLSGQGDASINIDKETVANYFVIKQGGPINRDHWTVTANTEEKTGEVSAAYPHNGQTISLIDGEINTFWHSKWQGGEVAPPYEIILDMGKENSVSQLGLIARQNALTSMNLEIYAGDDGETWNLIGKYFFDGSIKTEQMVPVKACDARWIRIYIPTLGSGSSVGHLAEIYVYGTDK
- glycan array binding signal (z-score) [1]: 0.129
- glycan array binding signal (z-score) [2]: -0.463
- glycan array binding signal (z-score) [3]: 0.338
- glycan array binding signal (z-score) (Gal6P(b1-4)GlcNAc): -0.674
- glycan array binding signal (z-score) [4]: -0.007
- glycan array binding signal (z-score) (GalNAc(b1-4)GlcNAc): 2.92
- glycan array binding signal (z-score) [5]: 5.75
- glycan array binding signal (z-score) (GalNAc4S6S(b1-4)GlcNAc): -0.217
- glycan array binding signal (z-score) [6]: 0.028
- glycan array binding signal (z-score) (GlcA(b1-3)GlcNAc): -0.782
- glycan array binding signal (z-score) [7]: -0.725
- glycan array binding signal (z-score) [8]: 2.94
- glycan array binding signal (z-score) [9]: 2.1
- glycan array binding signal (z-score) [10]: 0.252
- glycan array binding signal (z-score) [11]: -0.859
- glycan array binding signal (z-score) (MurNAc(b1-4)GlcNAc): -0.36
- glycan array binding signal (z-score) [12]: 0.032
- glycan array binding signal (z-score) [13]: -0.673
- glycan array binding signal (z-score) [14]: 1.47
- glycan array binding signal (z-score) [15]: 1.45
- glycan array binding signal (z-score) [16]: 2.81
- glycan array binding signal (z-score) [17]: 0.18
- glycan array binding signal (z-score) [18]: -1.25
- glycan array binding signal (z-score) [19]: -1.24
- glycan array binding signal (z-score) [20]: 1.11
